The values below come from publication PMC7862700, “An all-to-all approach to the identification of sequence-specific readers for epigenetic DNA modifications on cytosine”.

Experiment in all cases: DAPPL (digital affinity profiling via proximity ligation, sequencing); 10 mM Tris-HCl pH 7.5, 50 mM NaCl, 1 mM DTT, 4% glycerol, room temperature, 30 min; GST-TFs on glutathione beads, 16-mer random dsDNA library, 0.1% formaldehyde crosslink after washing; high values mean tight binding
Common to all, as to conditions: protein: recombinant; tags: N-terminal GST; dsDNA, one strand shown

One assay deals with T1, FLI1 (Homo sapiens, UniProt Q01543 1-452).
T1 sequence: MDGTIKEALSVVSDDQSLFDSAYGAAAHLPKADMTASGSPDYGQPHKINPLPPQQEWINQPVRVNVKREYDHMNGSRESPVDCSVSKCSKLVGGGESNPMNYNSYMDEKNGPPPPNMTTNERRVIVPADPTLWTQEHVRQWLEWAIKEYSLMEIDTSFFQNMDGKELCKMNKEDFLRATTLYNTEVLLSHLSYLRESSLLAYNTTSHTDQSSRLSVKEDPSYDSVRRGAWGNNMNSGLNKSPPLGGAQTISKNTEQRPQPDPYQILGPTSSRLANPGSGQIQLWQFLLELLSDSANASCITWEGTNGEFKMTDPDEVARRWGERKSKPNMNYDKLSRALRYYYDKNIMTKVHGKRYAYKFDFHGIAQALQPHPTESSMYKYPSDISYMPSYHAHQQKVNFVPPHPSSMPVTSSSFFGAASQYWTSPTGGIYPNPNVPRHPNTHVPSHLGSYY
Summed up: (§1)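 Human transcription factors fused to GST were expressed in yeast, captured on glutathione beads, given DNA barcodes and pooled with a GST-only negative control. Pools were incubated with 200 nmole of a 16-mer random double-stranded DNA library in Tris/NaCl/DTT/glycerol buffer at room temperature for 30 min. They were then washed, crosslinked with 0.1% formaldehyde, proximity-ligated (BsaI/T4 ligase, 1 h, 37 °C), PCR-amplified and sequenced on an Illumina NextSeq500. Binding signal is each 6-mer's read frequency for a factor divided by its frequency for the GST control.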

In the next assay the target is T2, SPIC (Homo sapiens, UniProt Q8N5J4 1-248).
T2 sequence: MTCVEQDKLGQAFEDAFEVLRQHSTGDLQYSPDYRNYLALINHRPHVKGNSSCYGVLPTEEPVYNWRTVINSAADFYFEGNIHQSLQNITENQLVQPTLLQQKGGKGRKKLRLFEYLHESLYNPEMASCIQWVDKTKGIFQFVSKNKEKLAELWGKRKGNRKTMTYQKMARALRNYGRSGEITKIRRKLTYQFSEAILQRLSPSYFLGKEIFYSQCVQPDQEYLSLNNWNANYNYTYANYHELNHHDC
The gist of the method:
as §1

For the next assay, the target named is ELF4 (Homo sapiens, UniProt Q99607 1-663). The gist of the method: as §1
ELF4, sequence (Q99607 whole entry): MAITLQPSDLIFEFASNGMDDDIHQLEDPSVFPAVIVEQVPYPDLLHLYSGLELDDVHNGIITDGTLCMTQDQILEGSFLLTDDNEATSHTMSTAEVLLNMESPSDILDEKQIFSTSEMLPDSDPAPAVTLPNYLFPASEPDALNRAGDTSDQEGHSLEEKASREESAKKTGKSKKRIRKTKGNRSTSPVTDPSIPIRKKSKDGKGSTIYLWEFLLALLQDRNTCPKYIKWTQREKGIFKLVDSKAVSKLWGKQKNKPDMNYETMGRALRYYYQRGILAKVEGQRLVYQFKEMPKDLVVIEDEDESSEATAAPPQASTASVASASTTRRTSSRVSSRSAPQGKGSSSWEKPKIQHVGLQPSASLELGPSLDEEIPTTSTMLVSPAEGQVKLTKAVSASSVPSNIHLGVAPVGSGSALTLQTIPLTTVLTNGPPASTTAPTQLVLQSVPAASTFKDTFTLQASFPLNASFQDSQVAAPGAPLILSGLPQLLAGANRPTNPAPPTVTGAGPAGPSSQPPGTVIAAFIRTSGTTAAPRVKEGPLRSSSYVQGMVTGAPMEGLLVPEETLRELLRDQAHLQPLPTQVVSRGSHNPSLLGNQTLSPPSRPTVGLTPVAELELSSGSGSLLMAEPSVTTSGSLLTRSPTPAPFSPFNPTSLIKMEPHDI
The next assay has as its target T3, ETV2 (Homo sapiens, UniProt O00321 1-342).
T3 sequence: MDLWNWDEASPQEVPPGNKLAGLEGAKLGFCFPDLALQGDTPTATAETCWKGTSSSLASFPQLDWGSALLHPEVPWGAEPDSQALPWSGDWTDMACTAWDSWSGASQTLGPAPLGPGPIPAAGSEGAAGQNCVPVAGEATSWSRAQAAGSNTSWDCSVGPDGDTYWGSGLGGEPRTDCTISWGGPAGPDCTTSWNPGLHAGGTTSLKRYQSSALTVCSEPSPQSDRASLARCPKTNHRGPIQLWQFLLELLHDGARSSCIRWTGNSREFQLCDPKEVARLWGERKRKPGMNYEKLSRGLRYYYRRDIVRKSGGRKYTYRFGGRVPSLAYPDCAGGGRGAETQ
The gist of the method: as §1

The target of another assay is T4, ELK1 (Homo sapiens, UniProt P19419 1-428).
T4 sequence: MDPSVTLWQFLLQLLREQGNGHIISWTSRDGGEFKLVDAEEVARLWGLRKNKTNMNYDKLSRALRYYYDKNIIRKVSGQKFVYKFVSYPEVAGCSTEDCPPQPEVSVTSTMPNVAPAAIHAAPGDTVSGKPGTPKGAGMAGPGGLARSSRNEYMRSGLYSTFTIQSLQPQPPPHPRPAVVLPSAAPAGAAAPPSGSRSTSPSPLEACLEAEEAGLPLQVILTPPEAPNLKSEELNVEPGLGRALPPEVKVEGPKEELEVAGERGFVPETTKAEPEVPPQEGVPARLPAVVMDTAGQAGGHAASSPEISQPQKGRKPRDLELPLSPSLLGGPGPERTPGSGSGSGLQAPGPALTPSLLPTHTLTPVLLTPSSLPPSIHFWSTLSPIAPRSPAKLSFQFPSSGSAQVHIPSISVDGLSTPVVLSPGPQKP
Summed up: as §1

For the next assay, the target named is T5, GABPA (Homo sapiens, UniProt Q06546 1-454).
T5 sequence: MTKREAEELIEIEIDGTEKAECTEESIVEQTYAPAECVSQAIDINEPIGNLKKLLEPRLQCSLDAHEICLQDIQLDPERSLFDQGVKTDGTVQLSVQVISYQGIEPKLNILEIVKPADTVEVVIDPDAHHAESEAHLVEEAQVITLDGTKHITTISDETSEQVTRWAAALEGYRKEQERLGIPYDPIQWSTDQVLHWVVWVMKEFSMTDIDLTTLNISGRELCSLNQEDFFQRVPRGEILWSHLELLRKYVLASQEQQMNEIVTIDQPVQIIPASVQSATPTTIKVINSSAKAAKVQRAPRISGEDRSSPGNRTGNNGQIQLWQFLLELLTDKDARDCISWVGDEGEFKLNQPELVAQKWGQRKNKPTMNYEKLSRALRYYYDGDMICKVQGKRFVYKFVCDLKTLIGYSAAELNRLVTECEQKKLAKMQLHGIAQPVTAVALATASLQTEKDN
Summed up: as §1

The next assay addresses T6, ELK4 (Homo sapiens, UniProt P28324-2 1-405).
T6 sequence: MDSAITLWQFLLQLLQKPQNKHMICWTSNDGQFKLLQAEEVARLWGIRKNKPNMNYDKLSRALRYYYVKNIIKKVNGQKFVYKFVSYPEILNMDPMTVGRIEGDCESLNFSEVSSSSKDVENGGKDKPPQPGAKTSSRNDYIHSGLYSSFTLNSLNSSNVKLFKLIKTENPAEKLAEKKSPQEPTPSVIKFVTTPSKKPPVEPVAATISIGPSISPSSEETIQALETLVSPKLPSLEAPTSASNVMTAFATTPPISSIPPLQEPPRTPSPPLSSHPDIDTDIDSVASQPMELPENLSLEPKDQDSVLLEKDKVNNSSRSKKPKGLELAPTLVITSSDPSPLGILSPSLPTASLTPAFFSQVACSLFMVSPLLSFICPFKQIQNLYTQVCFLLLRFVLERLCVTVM
The gist of the method: as §1

The next assay deals with T7, ERF (Homo sapiens, UniProt P50548 1-548).
T7 sequence: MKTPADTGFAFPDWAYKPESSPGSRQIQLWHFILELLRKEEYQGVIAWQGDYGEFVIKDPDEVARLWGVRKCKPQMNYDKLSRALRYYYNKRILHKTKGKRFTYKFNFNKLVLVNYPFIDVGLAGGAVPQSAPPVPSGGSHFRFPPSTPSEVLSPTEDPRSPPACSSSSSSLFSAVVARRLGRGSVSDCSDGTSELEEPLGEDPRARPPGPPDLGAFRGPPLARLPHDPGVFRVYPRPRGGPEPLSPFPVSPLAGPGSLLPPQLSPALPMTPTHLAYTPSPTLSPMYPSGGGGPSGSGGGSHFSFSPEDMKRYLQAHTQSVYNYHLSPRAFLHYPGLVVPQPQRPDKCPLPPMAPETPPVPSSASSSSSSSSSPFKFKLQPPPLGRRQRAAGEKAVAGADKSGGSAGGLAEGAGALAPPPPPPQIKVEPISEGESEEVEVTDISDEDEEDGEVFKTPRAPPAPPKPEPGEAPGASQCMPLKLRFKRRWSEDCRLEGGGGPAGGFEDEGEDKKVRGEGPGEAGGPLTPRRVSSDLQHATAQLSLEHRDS
Summed up: as §1

The next assay deals with T8, ETV3L (Homo sapiens, UniProt Q6ZN32 1-361).
T8 sequence: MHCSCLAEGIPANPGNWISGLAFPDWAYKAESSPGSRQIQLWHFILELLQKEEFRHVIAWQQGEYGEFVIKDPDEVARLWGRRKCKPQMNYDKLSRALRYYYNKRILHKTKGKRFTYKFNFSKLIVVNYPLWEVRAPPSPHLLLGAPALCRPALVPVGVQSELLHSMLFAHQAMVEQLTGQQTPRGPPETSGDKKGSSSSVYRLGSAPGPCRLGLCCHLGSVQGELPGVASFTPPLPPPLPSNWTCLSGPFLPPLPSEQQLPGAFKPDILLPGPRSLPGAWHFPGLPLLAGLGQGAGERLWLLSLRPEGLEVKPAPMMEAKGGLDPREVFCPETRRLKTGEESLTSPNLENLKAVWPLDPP
The gist of the method: as §1

In a further assay the target is T9, ELK3 (Homo sapiens, UniProt P41970 1-407).
T9 sequence: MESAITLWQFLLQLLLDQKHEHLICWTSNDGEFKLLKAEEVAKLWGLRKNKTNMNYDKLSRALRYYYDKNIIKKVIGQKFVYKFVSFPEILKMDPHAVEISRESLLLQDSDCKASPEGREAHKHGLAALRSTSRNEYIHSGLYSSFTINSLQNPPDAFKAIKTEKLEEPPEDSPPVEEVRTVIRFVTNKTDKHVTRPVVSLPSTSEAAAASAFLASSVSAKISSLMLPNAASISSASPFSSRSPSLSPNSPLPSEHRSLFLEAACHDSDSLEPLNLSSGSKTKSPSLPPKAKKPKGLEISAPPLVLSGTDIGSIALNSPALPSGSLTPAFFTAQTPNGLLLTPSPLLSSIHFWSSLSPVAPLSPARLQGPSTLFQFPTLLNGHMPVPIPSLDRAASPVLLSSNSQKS
The gist of the method:
as §1

For the sequence TGGCGT, the binding signal with FLI1 is 1.01 fold enrichment (6-mer frequency, TF over GST control); in the assay with SPIC it was 1.04 fold enrichment (6-mer frequency, TF over GST control); with ELF4, 1.01 fold enrichment (6-mer frequency, TF over GST control); in the assay with ETV2, 1.05 fold enrichment (6-mer frequency, TF over GST control).
Regarding GACTGC, the binding signal was 1.03 fold enrichment (6-mer frequency, TF over GST control) with FLI1; 1.03 fold enrichment (6-mer frequency, TF over GST control) in the assay with ELK1; 1.11 fold enrichment (6-mer frequency, TF over GST control) with GABPA; 1.01 fold enrichment (6-mer frequency, TF over GST control) with ELF4; 1.08 fold enrichment (6-mer frequency, TF over GST control) in the assay with ELK4; 1.03 fold enrichment (6-mer frequency, TF over GST control) with ERF. In addition, the binding signal in the assay with ETV3L is 1.02 fold enrichment (6-mer frequency, TF over GST control).
Consider GTGTAC, for which the binding signal is 1.07 fold enrichment (6-mer frequency, TF over GST control) in the assay with FLI1; 1.03 fold enrichment (6-mer frequency, TF over GST control) with ELK3; 1.2 fold enrichment (6-mer frequency, TF over GST control) with SPIC.
